Source: PubChem BioAssay
ST2 inh: blocks human ST2 binding to IL-33; Q01638; AlphaLISA ST2-Fc/biotin-IL-33 interaction, 1 h; inhibition, % for hits at 17 µM; actives 2.3% (n = 78,000); AID 1259354; in the data active = inhibition above about 30%
Target sequence (Q01638 whole entry, looked up): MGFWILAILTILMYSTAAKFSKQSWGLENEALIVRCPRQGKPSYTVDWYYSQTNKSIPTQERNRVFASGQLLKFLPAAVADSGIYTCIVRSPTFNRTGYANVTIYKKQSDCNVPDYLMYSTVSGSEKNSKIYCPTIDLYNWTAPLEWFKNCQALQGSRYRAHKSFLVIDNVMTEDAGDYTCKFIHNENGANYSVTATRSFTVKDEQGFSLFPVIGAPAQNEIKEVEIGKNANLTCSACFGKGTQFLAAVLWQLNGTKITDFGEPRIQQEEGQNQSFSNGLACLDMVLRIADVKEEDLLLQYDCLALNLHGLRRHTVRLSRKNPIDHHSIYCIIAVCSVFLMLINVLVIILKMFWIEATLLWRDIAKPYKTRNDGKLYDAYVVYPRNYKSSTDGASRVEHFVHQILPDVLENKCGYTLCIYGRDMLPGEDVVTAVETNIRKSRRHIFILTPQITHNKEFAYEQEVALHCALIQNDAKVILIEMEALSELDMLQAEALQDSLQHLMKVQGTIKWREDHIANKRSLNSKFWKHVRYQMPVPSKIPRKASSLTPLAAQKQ
Large screens that a line does not name were inactive. Shown is part of a subset that was picked to be rich in hits.

COc1ccc2oc(=Nc3ccc(Cl)cc3Cl)c(C(=O)NC(C)=O)cc2c1	ST2 inh 33%
CCCCc1ncc(CN2CCC3(CC2)C(=O)NCCN3C)[nH]1	none
Cc1ccc(NC(=O)/C(=C/c2ccc3c(c2)OCO3)NC(=O)c2ccc(Br)cc2)cc1	none
COc1ccc(Nc2cc(C)nc(Nc3ccc(NC(=O)c4ccccc4OC)cc3)n2)cc1	ST2 inh 39%
O=[N+]([O-])c1cccc(CN2CCCCC2CCO)c1 (stereo not given)	none
Cc1cccn(CC(=O)c2ccc(-c3ccccc3)cc2)c1=N	none
Cc1ccc2[nH]c(C(=O)NCC3(Cn4ccnc4C)CC3)c(C)c2c1	none
CCCCNC(=O)c1cn(CC)c2ccc(S(=O)(=O)N3CCc4ccccc4C3)cc2c1=O	none
COc1ccc(Br)cc1C1N(c2nccs2)C(=O)C2CCCN21 (stereo not given)	none
Cc1cc(-c2ccccc2Cl)nc(N)n1	none
Nc1c(Oc2ccccc2)c(Oc2ccccc2)c(N)c2c1C(=O)c1ccccc1C2=O	ST2 inh 92.0%
O=C(CN1CCOCC1)Nc1nccs1	none
CCSCCOC(=O)C1=C(C)Nc2ccccc2S1	ST2 inh 43%
O=[N+]([O-])c1cc2c(cc1C=Nc1ccc(I)cc1)OCO2	none
COc1ccc(-c2csc(/C(C#N)=C/c3ccccc3Cl)n2)cc1	ST2 inh 42%
Cc1cccc(OC(=O)NC(=O)c2ccccc2)c1	none
O=C(O)c1cc(C(=O)O)cc(N2C(=O)C3C4c5ccccc5C(c5ccccc54)C3C2=O)c1 (stereo not given)	none
Cc1ccccc1N1C(=O)NC2CC1(C)Oc1ccc(Br)cc12 (stereo not given)	none
Cc1nc2c(sc3cc([N+](=O)[O-])cc(Sc4ccccc4)c32)c(=O)n1C	none
Nc1ccnc(-c2cccc3ccsc23)c1	none
CCOc1ccc(-c2nc3s/c(=C\c4ccc(C)o4)c(=O)n3n2)cc1	none
O=S(=O)(CCOc1ccccc1)N1C[C@H]2CC=CC[C@H]2C1	none
CCOC(=O)c1sc2nc(C)nc(N(C)C3CCCCC3)c2c1C	none
Cc1cc(N2CCC(C)CC2)nc2ccc(NC(=O)c3ccc4c(c3)OCO4)cc12	none
Oc1ccc(-c2nc(C3CCCCC3)no2)cc1	none
O=C(NC1CCCC1)c1ccc2c(c1)ncn2C1CCCC1	none
COc1ccc(S(=O)(=O)NCc2ccc(C)cc2)cc1OC	none
COc1ccc(-c2cc(=O)c3cc(Br)ccc3o2)cc1OC	ST2 inh 31%
CCC(C)OC(=O)C1=C(C)NC2=C(C(=O)C(C(=O)OC)C(C)C2)C1c1coc2ccccc2c1=O (stereo not given)	none
CC(=O)Nc1sc2c(c1C#N)CCC2	none
CCc1ccccc1NC(=O)c1ccncc1	none
O=C(NCCN1CCc2ccccc2C1)c1ccc2nc[nH]c2c1	none
Cc1ccccc1C(=O)Nc1nnc(CC(C)(C)C)s1	none
COc1ccc(NC2(C(=O)N3[C@@H]4CC[C@H]3CNC(=O)C4)CCCC2)cc1	none
Cc1c(C)n(CC(O)CNC2CCCCC2)c2ccccc12 (stereo not given)	none
O[C@@H]1C[C@@H](c2nc(-c3ccc(C(F)(F)F)cc3)no2)N(Cc2cc3ccccc3o2)C1	none
COc1cc([N+](=O)[O-])cc(C=Nc2cccc(-c3nc4c(C)cccc4o3)c2)c1O	none
CCN(Cc1ccncc1)C(=O)CC1C(=O)NCCN1Cc1cccs1 (stereo not given)	none
CCOc1ccccc1-c1c(C#N)c(N)nc(OC)c1C#N	none
CC(C)CNc1ccccc1C(=O)N1CCC(C(=O)O)CC1	none
O=C1CC(Nc2ccc(N3CCOCC3)cc2)C(=O)N1c1ccc2c(c1)OCO2 (stereo not given)	ST2 inh 55.0%
Cn1nc(-c2ccc(Cl)cc2)c2cc(C(=O)NCc3cccs3)sc21	none
O=c1oc2ccccc2cc1-c1csc(Nc2ncccn2)n1	ST2 inh 34%
COc1ccc(Br)cc1/C=C1/SC(N2CCOCC2)=NC1=O	none
CCOc1ccc2sc(N3C(=O)c4ccc(OC)c(OC)c4C3=O)nc2c1	none
CCCN(CC#Cc1ccccc1)c1nc(C)nc2oc(C)nc12	none
CCC(=O)Nc1c(C(=O)Nc2ccccc2F)oc2ccccc12	none
CCC1CN(CC(=O)NCCCn2nnc3ccccc32)Cc2cc(OC)ccc2O1 (stereo not given)	none
CCOC(=O)C1=C(C)Nc2ncnn2C1c1ccc(OCc2ccccc2)c(OCC)c1 (stereo not given)	none
O=S(=O)(Nc1ccc2ccccc2n1)c1cc(Br)ccc1Br	none
O=C(Nc1nc(-c2cccs2)cs1)c1ccc(Br)cc1	none
CCCCNC(=O)c1c[nH]c2ccc(S(=O)(=O)Nc3cccc(Cl)c3C)cc2c1=O	none
COc1cc(C2C3=C(CCCC3=O)NC3=C2C(=O)c2ccccc23)ccc1O (stereo not given)	none
O=C(NCc1ccccc1)c1ccc2nc3sc4c(c3c(=O)n2c1)CCCC4	none
CSCCC(NC(=O)/C(=C/c1ccc2c(c1)OCO2)NC(=O)c1ccco1)C(=O)O (stereo not given)	none
Cc1cc2c3c(c1)C1C=CCC1C(C(=O)O)N3CC1CC=CC21 (stereo not given)	ST2 inh 33%
CCCCN(CCCC)S(=O)(=O)c1nc(C)c(Cl)c(C)c1C#N	none
N#Cc1c(-c2ccccc2)cc(-c2cccs2)nc1Br	none
COc1ccc(-c2noc([C@@H]3Cc4nc[nH]c4CN3C(=O)Nc3ccc(Cl)cc3)n2)cc1	none
Cc1noc(C)c1CNC(=O)Cc1nc(-c2ccccc2)n[nH]1	none
Cc1nc2ccccc2c(=O)n1CC(=O)NCc1ccccc1	none
COc1ccc(C(=O)NC2CC2)cc1OC1CCN(Cc2cc(CC(C)C)n[nH]2)CC1	none
CCN1CCN(c2nc3c(c(=O)n(C)c(=O)n3C)n2CCSc2nc3ccccc3o2)CC1	none
CN(C)c1ncccc1CNC(=O)CCCc1cccs1	none
Clc1ccc(-c2csc3ncnc(NCCCN4CCOCC4)c23)cc1	none
COc1ccc2cc3cc(C(=O)N4CCN(C)CC4)sc3nc2c1	none
Oc1oc(-c2ccc(Cl)cc2)nc1C=Nc1ccccn1	ST2 inh 33.0%
CCCn1ccnc1CN1CCC(N2CCCC2=O)CC1	none
Brc1c(-c2ccccc2)nc2n1-c1ccccc1C2	ST2 inh 44.0%
COc1cc(-c2nnc3n2C(C)(C)Cc2ccccc2-3)cc(OC)c1OC	none
COc1ccc(C2C(C(=O)NC3CCCC(C)C3C)CC(=O)N2c2ccc(OC)cc2)cc1 (stereo not given)	none
Cc1ccc(S(=O)(=O)N2C/C(=C\c3ccccc3)c3c2cc([N+](=O)[O-])cc3[N+](=O)[O-])cc1	ST2 inh 35%
CN1CCN(C(=O)c2ccco2)CC1	none
COCCN(Cc1ccc(C)cc1)Cc1nn(C)cc1Cl	none
CCOC(=O)C1(Cc2ccccc2)CCCN(C(=O)C#Cc2ccccc2)C1 (stereo not given)	ST2 inh 42.0%
CN1CCN(C2=NC(=O)/C(=C/c3cccs3)S2)CC1	none
Cc1ccc(C2C(C#N)=C(N)Oc3c2sc2ccccc32)o1 (stereo not given)	ST2 inh 39%
COc1ccc(NC(=O)CSc2cn(C)c3ccccc23)c(OC)c1	none
COc1ccc(-c2nc(N3CCCCC3)nc3nn4c(C)c(CCC(=O)O)c(C)nc4c23)cc1	none
CCCOc1ccc(-c2nc3s/c(=C\c4cc(OC)ccc4OC)c(=O)n3n2)cc1	none
N#CC(c1ccccc1)C(C#N)c1ccccc1 (stereo not given)	none
N#Cc1nc(COc2ccccc2Cl)oc1N1CCN(Cc2ccccc2)CC1	ST2 inh 58%
COc1ccccc1NC(=O)N1C[C@@H]2C[C@H](C1)c1ccc(-c3ccc(NC(C)=O)cc3)c(=O)n1C2	none
